# Measured values: the supplement of paper PMC9135407
# Several values for one entry are separate records, joined by “and”; a condition that tells them apart may be missing. Equal entries are not always repeated. Structures can show the parent of a compound that is named as a salt. About 620 (11%) of roughly 5,800 compounds showed activity. The full list was thinned out, with actives kept by preference. Values without a mark were called inactive.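 How the source made its calls: active = score above a cut-off or among the top three wells of a plate; in these data no inactive exceeds 0.85.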
# Test system: primary human hepatic stellate cells (donor 1)
# Experiment: scaled lipid accumulation score (0 = DMSO-like, 1 = nortriptyline-like); higher = stronger HSC inactivation (lipid re-accumulation), active = hit call of the paper
# Conditions: 48 h
# [1] = library stock concentration: 3.33 mM
# [2] = library stock concentration: 10 mM
# [3] = library stock concentration: 1 mM
# [4] = library stock concentration: 6.9 mM
structure (smiles),measurement,setting,value
O=C1C=CC[C@@H]2[C@H]3CCCN4CCC[C@@H](CN12)[C@@H]34 [Sophocarpine],scaled lipid accumulation score,[1],≤ 0
same,scaled lipid accumulation score,[2],≤ 0
CCCCC/C=C\C/C=C\C/C=C\C/C=C\CCCC(=O)NCCOP(=O)(O)O [Arachidonoyl Ethanolamide Phosphate],scaled lipid accumulation score,[3],≤ 0
"C/C(=C\c1csc(C)n1)[C@@H]1C[C@@H]2O[C@]2(C)CCC[C@H](C)[C@H](O)[C@@H](C)C(=O)C(C)(C)[C@@H](O)CC(=O)O1 [Epothilone B (EPO906, Patupilone)]",scaled lipid accumulation score,[1],≤ 0
same,scaled lipid accumulation score,[2],≤ 0
CCCCC/C=C\C/C=C\C/C=C\C/C=C\CCCC(N)=O [Arachidonoyl amide],scaled lipid accumulation score,[3],≤ 0
CCCCC/C=C\C/C=C\C/C=C\C/C=C\CCCC(N)=O [Arachidonamide],scaled lipid accumulation score,[3],≤ -0.021
CN1C2CCC1CC(OC(c1ccc(F)cc1)c1ccc(F)cc1)C2.Cl (stereo unspecified),scaled lipid accumulation score,[2],1.29 (active)
CN1[C@H]2C[C@H](OC(=O)[C@H](CO)c3ccccc3)C[C@@H]1[C@@H](O)C2 [Anisodamine],scaled lipid accumulation score,[2],0.076
CN1[C@@H]2CC[C@H]1C[C@@H](OC(c1ccccc1)c1ccccc1N)C2 (stereo partly specified) [Aminobenztropine],scaled lipid accumulation score,[2],0.656
CN1[C@H]2C[C@H](OC(=O)[C@H](CO)c3ccccc3)C[C@@H]1[C@@H](O)C2,scaled lipid accumulation score,[2],≤ 0
COc1cc(C(=O)OC2CC3CCC(C2)N3C)ccc1O (stereo unspecified) [Fillalbin],scaled lipid accumulation score,,≤ 0
CN1C2CCC1CC(OC(c1ccccc1)c1ccc(Cl)cc1)C2.Cl (stereo unspecified),scaled lipid accumulation score,[2],1.07 (active)
CN1[C@@H]2CC[C@H]1C[C@@H](OC1c3ccccc3CCc3ccccc31)C2 [Deptropine citrate],scaled lipid accumulation score,,0.266
CC(C)(C)OC(=O)NC1[C@H]2CNC[C@@H]12 (stereo partly specified),scaled lipid accumulation score,[2],≤ -0.033
CCCCCCCCCCCCCCCCSP(=O)([O-])OCC[N+](C)(C)C [thio-Miltefosine],scaled lipid accumulation score,[3],≤ 0
CCCCC/C=C\C/C=C\C/C=C\C/C=C\CCCC(=O)NCc1ccoc1,scaled lipid accumulation score,[3],≤ 0
CCCCC(C#N)(Cn1cncn1)c1ccc(Cl)cc1 (stereo unspecified) [Myclobutanil],scaled lipid accumulation score,[4],≤ 0
[O-][n+]1ccccc1[S-].[O-][n+]1ccccc1[S-].[Zn+2] [Pyrithione zinc],scaled lipid accumulation score,library stock concentration: 6.3 mM,0.435
same,scaled lipid accumulation score,[2],0.127
c1cncc([C@@H]2CCCN2)c1 [Nornicotine],scaled lipid accumulation score,[2],≤ 0
c1cncc([C@@H]2CCCCN2)c1 [Anabasine],scaled lipid accumulation score,,≤ 0
Fc1cc(F)c2c(c1)[C@H]1C=CC[C@@H]1C(c1cccnc1)N2 (stereo partly specified) [Golgicide A],scaled lipid accumulation score,[1],0.872 (active)
same,scaled lipid accumulation score,[2],1.03 (active)
C[C@H](CCC(=O)O)C[C@H](C)C[C@H](C)C(=O)/C=C(\O)[C@H](C)C[C@H](C)C/C=C/[C@@H](C)[C@@H](O)[C@@H](C)[C@@H](O)C[C@@H]1CC[C@@](C)([C@H]2CC[C@@](C)([C@@H](C)O)O2)O1 [Ionomycin],scaled lipid accumulation score,library stock concentration: 7.1 mM,0.48
O=C1CN=C(c2ccccc2)c2cc([N+](=O)[O-])ccc2N1 [Nitrazepam],scaled lipid accumulation score,[2],≤ 0
COc1ccc2[nH]cc(CCN)c2c1 [O-Methylserotonin hydrochloride],scaled lipid accumulation score,[2],≤ -0.055
COc1ccc2[nH]cc(CCN)c2c1 [5-Methoxytryptamine],scaled lipid accumulation score,[2],≤ 0
COc1ccc(CNC(=O)/C=C/c2ccc3[nH]cc(CCN(C)C)c3c2)cc1 [listing 1 of 2 here],scaled lipid accumulation score,[2],1.03 (active)
COc1ccc(CNC(=O)/C=C/c2ccc3[nH]cc(CCN(C)C)c3c2)cc1 [listing 2 of 2 here],scaled lipid accumulation score,[2],0.736
O[C@H]1[C@H](O)[C@@H](O)CN2CC[C@H](O)[C@H]12 [Castanospermine],scaled lipid accumulation score,[2],≤ 0
same,scaled lipid accumulation score,library stock concentration: 26.4 mM,0.125
CCCCCC=CCC=CCC=CCC=CCCCC(=O)NCC(O)CC(=O)O (stereo unspecified) [N-Arachidonoyl-3-hydroxy-.gamma.-Aminobutyric Acid],scaled lipid accumulation score,[3],≤ 0
CC[C@H]1CN2CC[C@H]1C[C@H]2[C@H](O)c1ccnc2ccc(OC)cc12 [Hydroquinine hydrobromide hydrate],scaled lipid accumulation score,,≤ 0
CCCC[C@H]1C(=O)O[C@H](C)[C@H](NC(=O)c2cccc(NC=O)c2OC)C(=O)O[C@@H](C)[C@@H]1OC(=O)CC(C)C [2-methoxyantimycin A3],scaled lipid accumulation score,library stock concentration: 9.4 mM,0.292
CC(C)(C)c1cc(C=C(C#N)C#N)cc(Br)c1O,scaled lipid accumulation score,[1],≤ 0
same,scaled lipid accumulation score,[2],≤ 0
CC(C)(C)c1cc(C=C(C#N)C#N)cc(C(C)(C)C)c1O [Tyrphostin 9] [listing 1 of 2 here],scaled lipid accumulation score,[2],1.27 (active)
CC(C)(C)c1cc(C=C(C#N)C#N)cc(C(C)(C)C)c1O [Tyrphostin 9] [listing 2 of 2 here],scaled lipid accumulation score,[1],0.175
same,scaled lipid accumulation score,library stock concentration: 17.7 mM,0.752
CC(C)(C)c1cc(C=C(C#N)C#N)cc(C(C)(C)C)c1O [Tyrphostin A9],scaled lipid accumulation score,[2],0.728
C[C@]12CC[C@H]3[C@@H](CCC4=CC(=O)CC[C@@]43C)[C@@H]1CC[C@@H]2O [Testosterone],scaled lipid accumulation score,[4],0.032
same,scaled lipid accumulation score,[2],0.108 and 0.479
Oc1cc2c(cc1O)[C@H]1c3ccccc3CN[C@@H]1CC2 (racemic) [Dihydrexidine hydrochloride],scaled lipid accumulation score,[2],0.823
"CCCC[N+]1(C)[C@@H]2C[C@@H](OC(=O)[C@H](CO)c3ccccc3)C[C@H]1[C@@H]1O[C@@H]12 (single isomer, unassigned; (-)) [(-)-Scopolamine,n-Butyl-, bromide]",scaled lipid accumulation score,[2],≤ 0
CCCCCCCCCOc1ccc2[nH]cc(CCN)c2c1 [5-Nonyloxytryptamine],scaled lipid accumulation score,library stock concentration: 9.9 mM,0.5
CC(N)Cc1c[nH]c2ccc(OCc3cccs3)cc12.Cl (stereo unspecified),scaled lipid accumulation score,[2],1.18 (active)
CC(N)Cc1c[nH]c2ccc(O)cc12 (stereo unspecified),scaled lipid accumulation score,[2],≤ 0
CC(N)Cc1c[nH]c2ccc(O)cc12 (stereo not drawn) [alpha-Methyl-5-hydroxytryptamine maleate],scaled lipid accumulation score,[2],≤ -0.055
CNCCc1c[nH]c2ccc(O)cc12 [N-omega-Methyl-5-hydroxytryptamine oxalate salt],scaled lipid accumulation score,[2],≤ -0.055
CC(N)Cc1c[nH]c2ccc(OCc3cccs3)cc12 (stereo unspecified),scaled lipid accumulation score,[3],0.315
CC(N)Cc1c[nH]c2ccc(OCc3cccs3)cc12.Cl (stereo unspecified) [BW 723C86 hydrochloride],scaled lipid accumulation score,[2],1.3 (active)
CN1CCC2=C[C@H](O)[C@H]3OC(=O)c4cc5c(cc4[C@H]3[C@@H]21)OCO5 [Hippeastrine hydrobromide],scaled lipid accumulation score,,≤ 0
O=S(=O)(c1c(O)c(Cl)cc(Cl)c1Cl)c1c(O)c(Cl)cc(Cl)c1Cl [p38 MAP Kinase Inhibitor IV],scaled lipid accumulation score,[1],≤ 0
CCCCC/C=C\C/C=C\C/C=C\C/C=C\CCCC(=O)NCCS(=O)(=O)O [N-Arachidonoyl Taurine],scaled lipid accumulation score,[3],0.01
O=C1C2CCN(CC2)C1(CO)CO [listing 1 of 2 here],scaled lipid accumulation score,library stock concentration: 27 mM,0.911 (active)
O=C1C2CCN(CC2)C1(CO)CO [listing 2 of 2 here],scaled lipid accumulation score,[3],≤ 0
same,scaled lipid accumulation score,[2],0.045
CC(=O)C1=C(O)[C@@H]2[C@H]3c4c[nH]c5cccc(c45)C[C@H]3C(C)(C)N2C1=O [Cyclopiazonic Acid],scaled lipid accumulation score,[2],0.021
CC(=O)C1=C(O)[C@@H]2[C@H]3c4c[nH]c5cccc(c45)C[C@H]3C(C)(C)N2C1=O [Cyclopiazonic acid],scaled lipid accumulation score,library stock concentration: 14.9 mM,0.019
"BrC1C(Br)C(Br)C(Br)C(Br)C1Br (stereo unspecified) [1,2,3,4,5,6-Hexabromocyclohexane]",scaled lipid accumulation score,[2],≤ -0.001
CC1=C2C[C@H]3[C@@H](CC=C4C[C@@H](O)CC[C@@]43C)[C@@H]2CC[C@]12O[C@@H]1C[C@H](C)CN[C@H]1[C@H]2C [Cyclopamine],scaled lipid accumulation score,library stock concentration: 12.1 mM,0.19
COC(=O)/C=C/C(=O)N[C@@H]1CC[C@@]2(O)[C@H]3Cc4ccc(O)c5c4[C@@]2(CCN3CC2CC2)[C@H]1O5,scaled lipid accumulation score,[2],0.325
CC1=NCCc2c1[nH]c1cc(O)ccc21 [Harmalol hydrochloride],scaled lipid accumulation score,[2],≤ 0
COc1ccc2c3c([nH]c2c1)C(C)=NCC3 [Harmaline],scaled lipid accumulation score,[2],0.389
COc1ccc2c3c([nH]c2c1)C(C)=NCC3 [Harmaline hydrochloride dihydrate],scaled lipid accumulation score,,0.371
CC1=NCCc2c1[nH]c1cc(O)ccc21.Cl.O.O [Harmalol hydrochloride dihydrate],scaled lipid accumulation score,,0.979 (active)
COC1=C[C@@H]2C3=C([C@@H]2C1=O)[C@@H](NC(C)=O)CCc1cc(OC)c(OC)c(OC)c13 [Lumicolchicine gamma],scaled lipid accumulation score,,≤ 0
"c1ccc(C2CNCc3ccccc32)cc1 (stereo unspecified) [4-Phenyl-1,2,3,4-tetrahydroisoquinoline hydrochloride]",scaled lipid accumulation score,[2],0.217
Cl.Cl.Fc1ccc(C(OCCN2CCN(CCCc3ccccc3)CC2)c2ccc(F)cc2)cc1 [listing 1 of 2 here],scaled lipid accumulation score,,0.864 (active)
Cl.Cl.Fc1ccc(C(OCCN2CCN(CCCc3ccccc3)CC2)c2ccc(F)cc2)cc1 [listing 2 of 2 here],scaled lipid accumulation score,[2],0.942 (active)
Fc1ccc(C(OCCN2CCN(C/C=C/c3ccccc3)CC2)c2ccc(F)cc2)cc1,scaled lipid accumulation score,[2],0.507
Fc1ccc(C(OCCN2CCN(CCCc3ccccc3)CC2)c2ccc(F)cc2)cc1,scaled lipid accumulation score,[2],≤ -0.061
Clc1ccc(C(OCCN2CCCCC2)c2ccccc2)cc1 (stereo unspecified) [Cloperastine hydrochloride],scaled lipid accumulation score,,0.488
same,scaled lipid accumulation score,[2],0.544
c1ccc(CCCN2CCN(CCOC(c3ccccc3)c3ccccc3)CC2)cc1,scaled lipid accumulation score,[2],≤ -0.07 and 0.566
